PubChem BioAssay AID1159580 (chemical genetic matrix, 2015)
Several values for one entry are separate records, joined by “and”; a condition that tells them apart may be missing. Equal values may be shown once. About 2,000 (36%) of roughly 5,500 compounds were called active. Roughly 18% stayed inconclusive and do not appear here. No stated cut-off is given here; in the data, active means normalized growth mostly below about 0.91 (no sharp cut-off); inconclusive means no clear call, values can overlap the other calls; inactive means mostly above about 0.92. The list shows a part of the results.

Assay: chemical genetic growth profiling, strain panel (AID 1159580);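 further: tested at 20 µM; growth read once vehicle control cultures reached saturation at 30 °C; 1 = growth at the plate median or of vehicle wells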
Settings: S. cerevisiae deletion strains, growth OD

CS(=O)(=O)CCCCN=C=S
normalized growth (locus YAL021C, strain ccr4, stronger effect = lower value): 0.889 (active) | normalized growth (locus YAL030W, strain snc1, stronger effect = lower value): 0.734 (active) | normalized growth (locus YBL061C, strain skt5, stronger effect = lower value): 0.746 (active) | normalized growth (locus YBR009C, strain hhf1, stronger effect = lower value): 0.495 (active) | normalized growth (locus YBR021W, strain FUR4, stronger effect = lower value): 0.847 (active) | normalized growth (locus YBR023C, strain chs3, stronger effect = lower value): 0.769 (active) | normalized growth (locus YBR171W, strain sec66, stronger effect = lower value): 0.954 (inactive) | normalized growth (locus YBR229C, strain ROT2, stronger effect = lower value): 0.96 (inactive) | normalized growth (locus YBR231C, strain swc5, stronger effect = lower value): 0.504 (active) | normalized growth (locus YBR279W, strain paf1, stronger effect = lower value): 0.708 (active) | normalized growth (locus YCL011C, strain gbp2, stronger effect = lower value): 0.551 (active) | normalized growth (locus YCL016C, strain dcc1, stronger effect = lower value): 0.751 (active) | normalized growth (locus YCL029C, strain bik1, stronger effect = lower value): 0.822 (active) | normalized growth (locus YCL061C, strain MRC1, stronger effect = lower value): 0.834 (active) | normalized growth (locus YCL069W, strain vba3, stronger effect = lower value): 0.663 (active) | normalized growth (locus YCR088W, strain abp1, stronger effect = lower value): 0.84 (active) | normalized growth (locus YDL005C, strain med2, stronger effect = lower value): 1.01 (inactive) | normalized growth (locus YDL035C, strain GPR1, stronger effect = lower value): 0.791 (active) | normalized growth (locus YDL040C, strain nat1, stronger effect = lower value): 0.896 (active) | normalized growth (locus YDL074C, strain BRE1, stronger effect = lower value): 0.683 (active) | normalized growth (locus YDL101C, strain DUN1, stronger effect = lower value): 0.853 (active) | normalized growth (locus YDL134C, strain PPH21, stronger effect = lower value): 0.762 (active) | normalized growth (locus YDL185W, strain tfp1, stronger effect = lower value): 0.948 (inactive) | normalized growth (locus YDL192W, strain arf1, stronger effect = lower value): 0.688 (active) | normalized growth (locus YDR001C, strain nth1, stronger effect = lower value): 0.896 (active) | normalized growth (locus YDR069C, strain doa4, stronger effect = lower value): 0.829 (active) | normalized growth (locus YDR101C, strain arx1, stronger effect = lower value): 0.742 (active) | normalized growth (locus YDR137W, strain rgp1, stronger effect = lower value): 0.918 (inactive) | normalized growth (locus YDR150W, strain NUM1, stronger effect = lower value): 0.963 (inactive) | normalized growth (locus YDR159W, strain sac3, stronger effect = lower value): 0.898 (inactive) | normalized growth (locus YDR162C, strain NBP2, stronger effect = lower value): 0.69 (active) | normalized growth (locus YDR195W, strain ref2): 1.2 [resistant] (active) | normalized growth (locus YDR297W, strain sur2, stronger effect = lower value): 0.737 (active) | normalized growth (locus YDR318W, strain mcm21, stronger effect = lower value): 0.816 (active) | normalized growth (locus YDR334W, strain swr1, stronger effect = lower value): 0.375 (active) | normalized growth (locus YDR335W, strain msn5, stronger effect = lower value): 0.802 (active) | normalized growth (locus YDR388W, stronger effect = lower value): 0.869 (active) | normalized growth (locus YDR392W, strain spt3, stronger effect = lower value): 0.474 (active) | normalized growth (locus YDR502C, strain sam2, stronger effect = lower value): 0.696 (active) | normalized growth (locus YEL003W, strain gim4, stronger effect = lower value): 0.217 (active) | normalized growth (locus YEL037C, strain rad23, stronger effect = lower value): 0.749 (active) | normalized growth (locus YEL061C, strain CIN8 (second series), stronger effect = lower value): 0.853 (active) | normalized growth (locus YEL061C, strain CIN8, stronger effect = lower value): 0.978 (inactive) | normalized growth (locus YER015W, strain faa2, stronger effect = lower value): 0.478 (active) | normalized growth (locus YER016W, strain bim1, stronger effect = lower value): 0.758 (active) | normalized growth (locus YER110C, stronger effect = lower value): 0.807 (active) | normalized growth (locus YER111C, strain swi4, stronger effect = lower value): 0.988 (inactive) | normalized growth (locus YER155C, strain BEM2 (second series), stronger effect = lower value): 0.439 (active) | normalized growth (locus YER155C, strain BEM2, stronger effect = lower value): 1.01 (inactive) | normalized growth (locus YER167W, strain BCK2, stronger effect = lower value): 0.973 (inactive) | normalized growth (locus YFR010W, strain ubp6, stronger effect = lower value): 0.62 (active) | normalized growth (locus YGL078C, strain dbp3, stronger effect = lower value): 0.92 (active) | normalized growth (locus YGL086W, strain mad1, stronger effect = lower value): 0.723 (active) | normalized growth (locus YGL167C, strain pmr1, stronger effect = lower value): 0.964 (inactive) | normalized growth (locus YGL173C, strain kem1, stronger effect = lower value): 0.692 (active) | normalized growth (locus YGL227W, strain vid30, stronger effect = lower value): 0.86 (active) | normalized growth (locus YGL240W, strain doc1, stronger effect = lower value): 0.545 (active) | normalized growth (locus YGL248W, strain PDE1, stronger effect = lower value): 0.724 (active) | normalized growth (locus YGL253W, strain hxk2, stronger effect = lower value): 0.428 (active) | normalized growth (locus YGR078C, strain PAC10, stronger effect = lower value): 0.799 (active) | normalized growth (locus YGR135W, strain pre9, stronger effect = lower value): 0.815 (active) | normalized growth (locus YGR252W, strain gcn5, stronger effect = lower value): 0.634 (active) | normalized growth (locus YHR013C, strain ard1, stronger effect = lower value): 0.816 (active) | normalized growth (locus YHR027C, strain rpn1, stronger effect = lower value): 0.618 (active) | normalized growth (locus YHR030C, strain SLT2, stronger effect = lower value): 0.969 (inactive) and 0.726 (active) | normalized growth (locus YHR079C, strain IRE1 (second series), stronger effect = lower value): 0.885 (active) | normalized growth (locus YHR079C, strain IRE1, stronger effect = lower value): 0.67 (active) | normalized growth (locus YHR094C, strain hxt1, stronger effect = lower value): 0.913 (active) | normalized growth (locus YHR129C, strain ARP1, stronger effect = lower value): 0.865 (active) | normalized growth (locus YHR142W, strain chs7, stronger effect = lower value): 0.536 (active) | normalized growth (locus YHR200W, strain rpn10, stronger effect = lower value): 0.905 (active) | normalized growth (locus YIL066C, strain RNR3, stronger effect = lower value): 0.807 (active) | normalized growth (locus YIL073C, strain SPO22, stronger effect = lower value): 0.772 (inactive) | normalized growth (locus YIL125W, strain kgd1, stronger effect = lower value): 0.901 (active) | normalized growth (locus YIR030C, strain dcg1, stronger effect = lower value): 0.77 (active) | normalized growth (locus YJL092W, strain hpr5, stronger effect = lower value): 0.782 (active) | normalized growth (locus YJL095W, strain BCK1 (second series), stronger effect = lower value): 0.791 (active) | normalized growth (locus YJL095W, strain BCK1, stronger effect = lower value): 0.606 (active) and 0.709 (active) | normalized growth (locus YJL115W, strain asf1, stronger effect = lower value): 0.941 (inactive) | normalized growth (locus YJL129C, strain trk1, stronger effect = lower value): 0.762 (active) | normalized growth (locus YJL134W, strain LCB3, stronger effect = lower value): 0.981 (inactive) | normalized growth (locus YJL154C, strain vps35, stronger effect = lower value): 0.839 (active) | normalized growth (locus YJL164C, strain tpk1, stronger effect = lower value): 0.607 (active) | normalized growth (locus YJL166W, strain qcr8, stronger effect = lower value): 0.493 (active) | normalized growth (locus YJL168C, strain set2, stronger effect = lower value): 0.954 (inactive)
